From PubChem BioAssay AID1117319 (Southern Research Institute, 2015)
Where “and” joins values, the source holds several entries; their conditions need not be identical. Equal values may be shown once. Screen size: about 260,000 compounds; about 1,500 (0.58%) were called active. Another 5% or so got no clear call; they are omitted.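 How the source made its calls: active means inhibition above a set limit at one or more doses, reproduced on every date tested; inconclusive means results disagree between test dates, or hit never tested in dose response; inactive means the rest.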 Only a sample is shown. Results with a measured potency or affinity are listed apart.

What follows are compounds tested against Virion infectivity factor (Human immunodeficiency virus type 1 group M subtype B (isolate BH10)) + Virion infectivity factor (Human immunodeficiency virus type 1 group M subtype B (isolate BRU/LAI)) + Virion infectivity factor (Human immunodeficiency virus type 1 group M subtype B (isolate PCV12)) + Virion infectivity factor (Human immunodeficiency virus type 1 group M subtype B (isolate HXB2)) + DNA dC->dU-editing enzyme APOBEC-3G (Homo sapiens) (UniProt P69720+P69721+P69722+P69723+Q9HC16) (assay: inhibitors of Vif binding to APOBEC3G peptide, primary screen, biochemical, TR-FRET, GST-Vif 1-94, biotin-A3G peptide, dose response retest (AID 1117319;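 further: Vif residues 1-94 fused to GST binding biotinylated APOBEC3G peptide 110-148; 0% = full assay without inhibitor and 100% = GST in place of GST-Vif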)). Conditions: stronger effect = higher value.

inhibition, inactive:
Cc1ccc(NC(=O)C2CC(O)CN2C(=O)OCc2ccccc2)cc1C (stereo not given) -2.11%
CCc1nn2c(NCCOC)cc(C)nc2c1-c1ccc(F)cc1 -2.39%
CC1CCCCC1NC(=O)Cn1nnc2ccccc2c1=O (stereo not given) -5.45%
CCCN(C(=O)COc1ccc(C(C)=O)cc1OC)C1CCS(=O)(=O)C1 (stereo not given) -0.07%
CC(C)OCCCNCc1cccs1 -0.18%
C=CCSC1=N/C(=C\c2ccsc2)C(=O)S1 2.35%
CCCSC1=N/C(=C\c2ccsc2)C(=O)S1 0.21%
CCSC1=N/C(=C\c2ccc(-c3ccccc3[N+](=O)[O-])o2)C(=O)S1 13.5%
CCOc1c(OC(C)=O)ccc(/C=C2\N=C(SCC)SC2=O)c1[N+](=O)[O-] 9.49%
CCCSC1=N/C(=C\c2ccc3c(c2)OCO3)C(=O)S1 27%
C=CCSC1=N/C(=C\c2ccc(C(=O)O)cc2)C(=O)S1 -15.6%
COc1ccccc1NC(=O)NCCN1C(=O)C2C3C=CC(C3)C2C1=O (stereo not given) 4.08%
CCOC(=O)c1c(-c2ccc(Cl)cc2)cn2ccccc12 13.8%
COc1ccc(OC)c(NC(=O)c2ccccc2N(Cc2ccccc2)S(C)(=O)=O)c1 7.69%
CC(OC(=O)c1ccc(Cl)nc1)C(=O)NC1(C#N)CCCCC1 (stereo not given) 2.48%
COc1cccc(C(=O)NCC(c2ccc3c(c2)OCO3)N2CCN(c3ccc(F)cc3)CC2)c1 (stereo not given) -2.23%
CC(=O)N1CCOc2ccc(S(=O)(=O)NCCc3cccc(C)c3)cc21 2.22%
Cc1ccc2cc(CN(CCN3CCOCC3)Cc3nnnn3Cc3ccco3)c(=O)[nH]c2c1C 11.1%
Cc1ccc2cc(CN(Cc3ccc4c(c3)OCO4)Cc3nnnn3Cc3ccco3)c(=O)[nH]c2c1C -12.9% and 10.6%
COC(=O)c1ccc(Cn2nc(C)c(Cl)c2C)o1 3.48%
Clc1cccc(CON/C=N/c2ncnc3sccc23)c1 -6.38%
CC(=O)Nc1ccccc1OCC(=O)NCCC1=CCCCC1 -8.53%
CCN(CC)c1ccc2cc(C=O)c(=O)oc2c1 24.5%
CCN(CC)c1ccc2c(C)c(Cl)c(=O)oc2c1 -11.9%
CC(C)N=C1SCC(C)(/C=N/O)S1 (stereo not given) 5.98%
O=C1[C@@H]2[C@H](Cc3ccc(O)cc3)N[C@]3(C(=O)Nc4ccccc43)[C@@H]2C(=O)N1c1ccc(F)cc1 3.97%
O=C1[C@@H]2C(Cc3ccc(O)cc3)NC3(C(=O)Nc4ccc(F)cc43)[C@@H]2C(=O)N1c1ccccc1 (stereo not given in full) -9.27%
CCN=C1SC(CC(N)=O)C(=O)N1CC (stereo not given) 9.83%
Cc1nc(N2CCN(C(=O)c3ccco3)CC2)nc2c1C(=O)CC(C)C2 (stereo not given) -2.42%
COc1ccc(Cl)cc1NC(=O)c1cnccn1 3.9%
Cc1nc(N)c(C#N)c(-c2ccc3c(c2)OCO3)c1C -4.59%
Cc1c(C)n(C(=O)CSc2ncn[nH]2)c2ccccc12 -2.61%
Cc1[nH]c2ccccc2c1C(=O)CSc1nc2ccccc2[nH]1 30.3%
CC(=O)c1ccc(NC(=O)c2cnn3ccccc23)cc1 1.77%
CSc1cccc(NC(=O)c2cnn3ccccc23)c1 1.6%
COc1ccc(N2CCN(C(=O)CSc3ncn[nH]3)CC2)cc1 7.54%
COc1ccc(-n2nnnc2/C=C/Nc2cc(C(F)(F)F)ccc2OC)cc1 -7.87%
C=C(C1=CCN(S(=O)C(C)(C)C)[C@H]1CCO)c1ccccc1 (stereo not given in full) -5.4%
Cc1nc2cc(-c3ccccc3)nn2c(C)c1CCC(=O)N1CCN(c2ccccc2)CC1 -3.02%
Cc1nc2nc(C)c(CCC(=O)N3CCN(c4ccccn4)CC3)c(C)n2n1 8.31%
Cc1ccc(/C=N/n2cnc3sc4c(c3c2=O)CCCC4)o1 8.22%
CC(C)N(C(=S)Nc1cccnc1)c1ccccc1 4.04%
CCN(C(=S)Nc1cccnc1)c1ccccc1 -9.76%
O=[N+]([O-])c1ccccc1N/N=C/c1ccc2c(c1)OCO2 26.8%
Cc1c(-c2ccccc2)nc2ccccc2c1C(=O)NCc1cccs1 10.6%
COc1cc(NC(=O)c2cnn3c(C)cc(C)nc23)c(OC)cc1Cl 0.24%
Cc1ccc(NC(=O)c2cc3nc(C)cc(C)n3n2)cc1 3.27%
COc1cc(C2c3c([nH]c(=O)[nH]c3=O)Nc3ccc4ccccc4c32)cc(OC)c1OC (stereo not given) 1.71%
CCC(=O)N(c1nnc(SCC(=O)Nc2sccc2C(N)=O)s1)C1CC1 4.16%
O=C(OC1CCCCC1)c1ccc(NC(=O)C2CCCCC2)cc1 2.8%
CCOC(=O)c1ccc2nc(C)c3c(c2c1)OC(C)C3 (stereo not given) -3.24%
CCN(CC)C(=O)c1ccc(C)c(Br)c1 -4.6%
Fc1ccc2c(c1)C1C=CCC1C(c1cc3c(cc1Br)OCO3)N2 (stereo not given) 1.91%
O=C(O)CCC(=O)Nc1ccc(C(=O)OC2CCCCC2)cc1 9.06%
CCOC(=O)c1ccc2c(c1)C(=O)N(C1CCCCC1)C2=O 6.81%
O=C1CN(C(=O)c2c(F)cccc2F)C(c2ccccc2)c2cc(Br)ccc2N1 (stereo not given) -0.06%
CCN(CC)C(=O)c1ccc(-c2ccccc2)cc1 3.81%
CN1CC(=O)N(CC(=O)Nc2ccc(N3CCOCC3)cc2)C1=O -19.5%
O=C1OC(Cc2ccccc2)(c2ccccc2)c2ccccc21 (stereo not given) 3.92%
CN(C(=O)Cn1nnc(-c2cccnc2)n1)C1CCCCC1 8.32%
CCOP(=O)(OCC)C(NC(=O)Nc1ccc(C)c(Cl)c1)c1ccccc1 (stereo not given) 1.69%
COc1cc(/C=N/N=C(\N)c2nonc2N)cc(OC)c1O 16.4%
CCCc1nn2c(=O)cc(O)nc2s1 3.77%
CCCNc1nc(C)c(C(C)=O)cc1C#N 29.1%
Cc1nn(C)c(Oc2cccc(C(F)(F)F)c2)c1C#N 1.09%
CNc1nc(C)c(C(=O)c2ccc(Cl)cc2)s1 -4.16%
CCC(NC(=O)c1ccccc1NC(=O)c1ccc(C)cc1)C(=O)O (stereo not given) 2.64%
Cc1ccc2c(c1)C(c1ccc(F)cc1)N(C(=O)C1CC1)CC(=O)N2 (stereo not given) -2.57%
CC(=O)c1ccc(N2CCC(C(=O)O)CC2)cc1 6.29%
Cc1ccc2c(c1)C(c1ccccc1)N(C(=O)C(C)C)CC(=O)N2 (stereo not given) 1.62%
CC(=O)c1ccc2c(c1)CCN2 9.69%
COC(=O)c1cc(=O)nc2scc(C)n12 5.72%
C=C1[C@@H](C)C2[C@H](Cc3ccccc3)NC(=O)[C@]23OC(=O)CC[C@H](O)CCC[C@H](C)C/C=C/[C@H]3[C@@H]1O (stereo not given in full) 6.17%
CC(C)OP(=O)(c1ccc(N(C)C)cc1)C(O)c1ccc(N(C)C)cc1 (stereo not given) -8.7%
CC(C)COP(=O)(OCC(C)C)C(O)c1ccc(N(C)C)cc1 (stereo not given) 12.4%
O=C(O)c1ccc2c(c1)C(=O)N(c1cccc(S(=O)(=O)Nc3cccc(C(F)(F)F)c3)c1)C2=O 25.9%
CCOC(=O)C1=C(C)N=C2SC(C(=O)OC)=CC(=O)N2C1c1ccc(OC)cc1 (stereo not given) 7.8%
CCOC(=O)C1=C(C)N=C2SC(C(=O)OC)=CC(=O)N2C1c1cccc(OC)c1 (stereo not given) 0.81%
N#Cc1ccc(N2CCCNCC2)nc1 -3.01%
COc1ccc2oc(C(=O)N3CCCc4ccccc43)c(C)c2c1 0.82%
CC1CCC(NC(=O)C2CCN(c3nc4ccccc4s3)CC2)CC1 (stereo not given) 7.57%
CC1CCCCN1Cc1ccc(N)cc1 (stereo not given) -2.03%
CN(C)c1ccc(CN2CCCCCC2)cc1 8.55%
COc1ccc(C2NC(Cc3ccccc3)(C(=O)O)C3C(=O)N(c4ccccc4OC)C(=O)C23)cc1 (stereo not given) -0.26%
CCOC(=O)c1cnc2nc(SC)nn2c1N 4.24%
C=CCn1c(Sc2nnc(C)s2)nc2c1c(=O)[nH]c(=O)n2C 3.94%
C=CCn1c(N2CCCC2)nc2c1c(=O)[nH]c(=O)n2C -1.68%
COCCn1c(Sc2nc(C)cs2)nc2c1c(=O)[nH]c(=O)n2C -3.29%
C=CCn1c(N2CCOCC2)nc2c1c(=O)[nH]c(=O)n2C 1.7%
CC(=O)Nc1ccc(NC(=S)NC(=O)C2CC2)cc1 0.52%
CC(=O)Nc1ccc(NC(=O)CN2CCN(c3ccccn3)CC2)cc1 -2.22%
Cn1nc(C(=O)Nc2ccccc2N2CCCC2)c2ccccc2c1=O 1.83%
CCCOc1ccc(/C=c2\sc3nc(-c4ccco4)nn3c2=O)cc1OCC 8.17%
CCCOc1ccc(/C=c2\sc3ncnn3c2=O)cc1 3.82%
COc1ccccc1/C=C/C=c1\sc2nc(=O)c(Cc3ccccc3)nn2c1=O 26.2%
Cc1ccc(/C=c2\sc3nc(-c4cccnc4)nn3c2=O)cc1 8.43%
COc1ccccc1/C=c1\sc2nc(-c3ccco3)nn2c1=O 31.4%
COc1ccc(OC)c(/C=c2\sc3nc(-c4cccs4)nn3c2=O)c1 10.3%
O=c1nc2s/c(=C\c3ccco3)c(=O)n2nc1Cc1ccc(F)cc1 23.6% and -1.42%
COc1cccc(/C=c2\sc3nc(-c4cccs4)nn3c2=O)c1OC 21.5%
